From PubChem BioAssay (NCATS) come the findings set out here.

Results filed as inconclusive are left out. Values without a mark were called inactive. Active and inactive are the calls of the source. Calls come from the whole dose curve; as a rule, active = well fitted curve in the direction sought with a large enough effect; inconclusive = small, poorly fitted or top-dose-only effect, or another doubt; inactive = no such curve, though single readings can be large; an effect the other way counts as inactive or inconclusive.

The nature of test [1]: P-glycoprotein substrates identified in KB-3-1 adenocarcinoma cell line, qHTS therapeutic library screen (AID 1346986). Note: nearly all actives have a fitted effect of over 60% in size. In short, it runs like this: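 Viability by CellTiter-Glo after 72 h compound exposure at 37 degree C, 5% CO2. Cytotoxic call: curve class -1.1 to -2.4, maximum response >50%, AC50 < 10 uM, compared across KB-3-1 and P-gp-overexpressing KB-8-5-11.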
Test [2] is described as follows: P-glycoprotein substrates identified in KB-8-5-11 adenocarcinoma cell line, qHTS therapeutic library screen (AID 1346987). For activity change, negative = cytotoxicity: series mostly up to about 44 µM; % is set by controls: 0 for no effect and ±100 for the full control effect. Note: nearly all actives have a fitted effect of over 65% in size. The procedure, abridged: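 Human cervical adenocarcinoma KB-8-5-11 cells, selected in colchicine to over-express P-gp and assayed without it, were exposed for 72 h to titrated compounds. An ATP-based luminescent viability signal gave AC50.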
A general note: qHTS replaces the single test concentration by a dilution series.

For test [3], the system named is Zika virus NS2B-NS3 protease (unlinked complex). The test is described as follows: Primary screen GU Rhodamine qHTS for Zika virus inhibitors: Unlinked NS2B-NS3 protease assay (AID 1347159). For activity change, negative = inhibition: % is set by controls: 0 for no effect and ±100 for the full control effect. Note: nearly all actives have a fitted effect of over 60% in size. Note: potency is the fitted concentration of half-maximal effect. In short, it runs like this:
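Enzyme 25 nM in Tris-HCl pH 8.0 + 0.01% Tween 20; compounds up to 114 microM, 15 min RT dark; + Rhod110 substrate 1.5 microM; read t0 and 15 min; delta fluorescence → % inhibition → 4-parameter Hill fit.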

The test system of test [4] is Zika virus NS2B-NS3 protease (linked construct). Put plainly: Primary screen NINDS Rhodamine qHTS for Zika virus inhibitors (AID 1347160). Note: % is set by controls: 0 for no effect and ±100 for the full control effect; nearly all actives have a fitted effect of over 55% in size. In short, it runs like this: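 Enzyme (25 nM, linked NS2B-NS3) was preincubated 15 min with compound in 10 mM Tris-HCl pH 8.0, 0.01% Tween 20. Rhodamine110 substrate (1.5 microM) was then added and fluorescence read at start and after 15 min.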

Take `CC1(C)CCCC2(C)c3c4c(c(=O)oc(=O)c3=CCC12)=CCC1C(C)(C)CCCC41C` (stereo not given): the Potency entry in test [1], in test [2], in test [3] and in test [4] was “inactive” throughout.
Turning to `CC(=O)c1ccc(O[C@@H]2OC[C@@H](O)[C@H](O)[C@H]2O[C@]2(CO)O[C@H](CO)[C@@H](O)[C@@H]2O)c(O)c1`, the Potency entry in test [1], in test [2] and in test [3] was “inactive” in each case.
On to `C[C@@]1(O)[C@H](O)[C@@H](CO)O[C@H]1n1cnc2c(=O)[nH]c(N)nc21`, for which the Potency result in test [1], in test [2] and in test [3] was “inactive” throughout.
With `CC1=CC(=O)C2C(C)(C)CCC[C@]2(C)[C@H]1CC[C@H](C)CC(=O)O` (stereo not given in full), the Potency result in test [1], in test [2], in test [3] and in test [4] was “inactive” each time.
As for `COc1cc(/C=C/C(=O)O[C@@H]2C[C@](O)(C(=O)O)C[C@@H](O)[C@H]2O)ccc1O`, the Potency result in test [1], in test [2] and in test [3] was “inactive” each time.
Consider `C/C=C(\C)C(=O)OCC1OC(OCC2OC(OC3(CO)OC(CO)C(O)C3O)C(O)C(O)C2O)C(O)C(O)C1O` (stereo not given), for which the Potency entry in test [1], in test [2] and in test [3] was “inactive” each time.
With `CC1CC=C2C1CC1(O)C(=O)CC2(C)C1(C)CO` (stereo not given), the Potency entry in test [1] and in test [2] was “inactive” throughout. Besides, the Potency in test [3] is 35.5 µM (active).
Take `C=C1CCC2C(C)(C(=O)O)CCCC2(C)C1CC/C(C)=C\CO` (stereo not given): the Potency result in test [1], in test [2] and in test [3] was “inactive” each time.
Consider `CC(C)C1(O)NC(=O)C(CC2(O)c3ccccc3N3C(=O)C(C)(C)NC32)n2c1nc1ccccc1c2=O` (stereo not given), for which the Potency result in test [1], in test [2] and in test [3] was “inactive” each time.
On to `O=C(O)[C@H](Cc1ccccc1)Oc1ccc(-c2ccccc2)cc1`, for which the Potency result in test [1] and in test [2] was “inactive” each time. For the same molecule, the Potency in test [3] is 35.5 µM (active).
Take `CC1(C)OC(=O)CC(O)C2(C)C1CC(=O)C1(C)C2C(O)CC2(C)C(c3ccoc3)OC(=O)C3OC321` (stereo not given): the Potency entry in test [1], in test [2], in test [3] and in test [4] was “inactive” each time.
For the molecule `Cc1occc(=O)c1O[C@@H]1O[C@H](CO)[C@@H](O)[C@H](O)[C@H]1O`, the Potency result in test [1], in test [2] and in test [3] was “inactive” in each case.
As to `C=C1CC23CC1CCC2C12OC(=O)C(C)(C(O)C(O)C1O)C2C3C(=O)O` (stereo not given), the Potency entry in test [1], in test [2] and in test [3] was “inactive” in each case.
Regarding `CCC(C)(C)C1CCc2c(sc(NC(=O)c3ccc(Br)cc3)c2C#N)C1` (stereo not given), the Potency entry in test [1], in test [2], in test [3] and in test [4] was “inactive” throughout.
For the molecule `CC1CC(O)/C=C/C(O)/C=C\C(=O)O1` (stereo not given), the Potency result in test [1], in test [2] and in test [3] was “inactive” throughout.
With `OCC(O)C(c1c[nH]c2ccccc12)c1c[nH]c2ccccc12` (stereo not given), the Potency entry in test [1] and in test [2] was “inactive” in each case. The Potency in test [3] is 50.1 µM (active).
With `C[C@H]1[C@H](C)CC[C@]2(C(=O)OC3OC(CO)C(O)C(O)C3O)CC[C@]3(C(=O)O)C(=CCC4[C@@]5(C)CC[C@H](O[C@@H]6O[C@@H](C)[C@H](OC7OC(CO)C(O)C(O)C7O)[C@@H](O)[C@H]6O)C(C)(C)C5CC[C@]43C)[C@H]12` (stereo not given in full), the outcome in test [1] was “inactive [at 9.29 µM]”. Moreover, in test [2], the activity change, negative = cytotoxicity was -1.84% [at 9.29 µM]. Also, the Potency result in test [3] and in test [4] was “inactive” each time.
`O=C(N[C@H](Cc1ccccc1)C(=O)O)c1sc2cc(F)ccc2c1Cl`: the Potency entry in test [1] and in test [2] was “inactive” throughout. For the same molecule, in test [3], the Potency is 39.8 µM (active).
On to `COc1cc2c(cc1O)CC(O)(CO)C(CO)C2c1ccc(OC2OC(CO)C(O)C(O)C2O)c(OC)c1` (stereo not given), for which the Potency entry in test [1], in test [2] and in test [3] was “inactive” in each case.
In the case of `COc1cccc(Cn2ncc3c4sc(S(C)=O)cc4n(C)c3c2=O)c1` (stereo not given), the Potency result in test [1], in test [2], in test [3] and in test [4] was “inactive” throughout.
On to `COc1c(-c2ccc(O)cc2)cc(OC)c2c1oc1cc(O)c(OC3OC(CO)C(O)C3O)cc12` (stereo not given), for which the Potency entry in test [1] and in test [2] was “inactive” throughout. For the same molecule, the Potency in test [3] is 15.8 µM (active).
With `COc1cc(C2Oc3c(OC)cc(CCCO)cc3C2CO)ccc1O` (stereo not given), the Potency result in test [1] and in test [2] was “inactive” in each case. Further, in test [3], the Potency is 39.8 µM (active).
Regarding `CCCCNc1nc(N)c2[nH]c(=O)n(Cc3ccc(OCCN(C)C)nc3)c2n1`, the Potency entry in test [1], in test [2], in test [3] and in test [4] was “inactive” in each case.
Turning to `C/C=C/C=C/C=C/C(=O)N(C)C(C(=O)NC(C)C(=O)N1CCCC1C(N)=O)C(C)C` (stereo not given), the Potency entry in test [1], in test [2] and in test [3] was “inactive” in each case.
On to `Cc1cc(CO)c(O)c(C(=O)CC2CC(=O)NC(=O)C2)c1`, for which the Potency result in test [1], in test [2], in test [3] and in test [4] was “inactive” in each case.
On to `COCc1c(O)c(C(=O)O)c(C)c2c1OC(=O)c1c(C)cc(O)c(CO)c1O2`, for which the Potency result in test [1] and in test [2] was “inactive” in each case. Besides, in test [3], the Potency was 28.2 µM (active).
With `NC(=O)[C@H](Cc1ccccc1)NC(=O)[C@H](CCCN=C(N)N)NC(=O)C12CC3CC(CC(C3)C1)C2`, the outcome in test [1] and in test [2] was “inactive [at 9.29 µM]” throughout. In addition, the activity change, negative = inhibition in test [3] was -7.71% [at 19.1 µM].
With `C[C@@H]1O[C@@H](O[C@H]2[C@H](O[C@H]3[C@H](O[C@H]4CC[C@@]5(C)C(CC[C@]6(C)C5CC=C5[C@@H]7CC(C)(C)C[C@@H](O)[C@]7(C)CC[C@]56C)[C@@]4(C)CO)O[C@H](C(=O)O)[C@@H](O)[C@@H]3O)O[C@H](CO)[C@H](O)[C@@H]2O)[C@H](O)[C@H](O)[C@H]1O` (stereo not given in full), the outcome in test [1] and in test [2] was “inactive [at 9.29 µM]” in each case. Besides, the Potency entry in test [3] is “inactive”.
On to `CC(C)C1NC(=O)C(CC2(O)c3ccccc3N3C(=O)C(Cc4ccccc4)NC32)NC1=O` (stereo not given), for which the Potency entry in test [1], in test [2] and in test [3] was “inactive” each time.
